DAX1 inh-1: DAX1 (NR0B1) inhibition, primary screen; HEK293T StAR-luciferase reporter, SF-1/DAX-1 repression relief; inhibition, % at 6.8 µM; hit rate 1.1% among 370,000;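 active = inhibition above the mean over all tested compounds plus 3 SD, cut at about 3.6% in these data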;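 note: 0% = DAX-1 cells with DMSO and 100% = cells lacking DAX-1 with DMSO; higher inhibition means more luminescence from relief of DAX-1 repression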
hcDAF12 agonist: activates DAF-12 receptor from parasite H. contortus. hit rate 1.4% among 370,000. activation, % at 6.8 µM. HEK293 hcDAF-12 lit1-tk-luc reporter, luminescence; 0% DMSO, 100% Δ7-dafachronic acid;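 active = activation above the mean of all tested compounds plus 3 SD, cut at about 5.5% in these data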;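 note: 100% = response to 3 µM Δ7-dafachronic acid high control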
Wee1 stabilizer: inhibitors of human Wee1 degradation; HeLa Luc-Wee1K328M stability, luciferase luminescence; 100% = proteasome inhibitor MG132 effect; reporter increase, % at 5 µM; hit rate 1.2% among 220,000;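 active = activation above the mean of all tested compounds plus 3 SD, set per screening run, cut at about 8.8% in these data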;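 note: cells exposed to compound for 20 h before luminescence read; 0% = DMSO alone and 100% = MG132 at 30 µM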
Target sequence (P30291 whole entry K328M): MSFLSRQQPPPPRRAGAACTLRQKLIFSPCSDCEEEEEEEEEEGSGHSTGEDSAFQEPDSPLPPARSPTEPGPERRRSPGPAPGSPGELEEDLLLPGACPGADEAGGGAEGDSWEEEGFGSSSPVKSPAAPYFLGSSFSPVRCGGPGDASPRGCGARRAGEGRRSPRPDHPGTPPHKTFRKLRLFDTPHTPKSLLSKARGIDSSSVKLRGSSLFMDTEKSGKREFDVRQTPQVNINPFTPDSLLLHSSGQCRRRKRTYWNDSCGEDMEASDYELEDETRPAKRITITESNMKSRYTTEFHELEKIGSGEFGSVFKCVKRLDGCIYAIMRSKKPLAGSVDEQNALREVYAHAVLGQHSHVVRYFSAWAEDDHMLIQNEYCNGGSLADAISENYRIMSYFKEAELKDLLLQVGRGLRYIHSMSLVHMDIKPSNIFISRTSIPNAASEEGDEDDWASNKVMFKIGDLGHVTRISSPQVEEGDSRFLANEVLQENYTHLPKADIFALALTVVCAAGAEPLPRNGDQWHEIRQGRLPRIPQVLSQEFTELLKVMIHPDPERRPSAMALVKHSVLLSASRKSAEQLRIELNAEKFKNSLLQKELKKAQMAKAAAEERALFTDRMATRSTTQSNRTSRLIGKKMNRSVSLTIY
hgDAF-12 ag: activates the H. glycines DAF-12 receptor ligand-binding domain | HEK293 GAL4-hgDAF12 UAS-luciferase reporter, agonist luminescence; normalized to butyrate control | activation, % at 6.8 µM | hit rate 1.8% among 370,000 | AID 687014;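 active = activation above a cutoff set at the mean of all screened compounds plus 3 SD, cut at about 10% in these data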;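 note: 0% = DMSO wells and 100% = sodium butyrate wells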
DAX1 inh-2: inhibitors of human orphan nuclear receptor DAX1 (NR0B1); HEK293 Gal4-DAX1 luciferase reporter, luminescence; hit rate 0.99% among 340,000; inhibition, % at 6.75 µM; P51843;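 active = inhibition above the mean over all tested compounds plus 3 SD, cut at about 4.2% in these data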;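 note: 0% = DAX1-transfected cells with DMSO and 100% = empty-vector control cells with DMSO; inhibition shows as a rise in luminescence from relieved DAX1 repression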
ssDAF12 agonist: S. stercoralis DAF-12 activation, primary screen | hit rate 1% among 370,000 | activation, % at 6.8 µM | AID 652126 | HEK293 ssDAF-12/GRIP1 lit1-tk-luc reporter, luminescence; % of 3 µM dafachronic acid response;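 active = activation above the mean over all tested compounds plus 3 SD, cut at about 0.9% in these data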;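 note: 0% = DMSO-only wells and 100% = 3 µM delta7-dafachronic acid wells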
DAX1 conf: NR0B1 (human) inhibition, confirmation | inhibition, % at 6.8 µM | HEK293T StAR-promoter luciferase reporter, SF-1/DAX-1 repression | shares compounds with DAX1 inh-1 | hit rate 87% among 2,400;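 active = inhibition above the average of every tested compound plus 3 SD, cut at about 3.8% in these data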;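 note: 0% = DAX-1 cells with DMSO and 100% = no DAX-1 control cells with DMSO; active compounds raise luminescence by relieving repression of the StAR reporter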
SF1 mutant ctr: nonselective inhibitor or artifact in SF-1 mutant DAX1 counter-screen; shares compounds with DAX1 inh-1; inhibition, % at 6.8 µM; HEK293 StAR-luciferase, SF-1 AF2 mutant, luminescence; hit rate 78% among 2,400; AID 652136;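 active = inhibition above the mean of all tested compounds plus 3 SD, cut at about 3% in these data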;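 note: 0% = DAX-1 transfected cells with DMSO and 100% = cells without DAX-1 with DMSO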
LXR ag: LXR-beta agonism as hcDAF-12 counter-screen; shares compounds with hcDAF12 agonist; HEK293 Gal4-LXR tk-luc reporter, luminescence, 24 h; normalized: DMSO 0%, positive control 100%; activation, % at 6.8 µM; 3,400 tested, under 10 active; AID 743027;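 active = mean percent activation of the reporter above a cutoff set as the average over tested compounds plus their standard deviation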
hcDAF12 conf: hcDAF-12 agonism, confirmation assay; shares compounds with hcDAF12 agonist; HEK293 hcDAF-12 lit1-tk-luc reporter, luminescence; % of Δ7-dafachronic acid response; activation, % at 6.8 µM; hit rate 61% among 3,400;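 active = mean activation across triplicate tests above the threshold derived from the earlier primary screen, cut at about 5.5% in these data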;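 note: 0% = DMSO only wells and 100% = 3 µM Δ7-dafachronic acid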
hgDAF12 conf: hgDAF-12 agonism, confirmation assay. HEK293 GAL4-hgDAF12 luciferase reporter, agonist mode; percent of butyrate response. shares compounds with hgDAF-12 ag. activation, % at 6.8 µM. hit rate 80% among 3,300;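 active = mean activation over triplicate wells above the hit cutoff derived from the earlier primary screen, cut at about 11% in these data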;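 note: 0% = DMSO low control and 100% = 2 mM sodium butyrate high control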
LXR ag 2: activates human LXR-beta, counter-screen for DAF-12 agonists | shares compounds with hgDAF-12 ag | HEK293 Gal4-LXR luciferase reporter, 24 h | activation, % at 6.8 µM | 3,300 tested, under 10 active | AID 743051;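 active = mean activation of the triplicate above a set limit carried over from the primary screen, none filed active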
The depositor's hits bear a star; / = not tested or not shown. Sampled rows, rich in hits. Any-hit rate of the full collection: about 4.6%.

SMILES | DAX1 inh-1 | hcDAF12 agonist | Wee1 stabilizer | hgDAF-12 ag | DAX1 inh-2 | ssDAF12 agonist | DAX1 conf | SF1 mutant ctr | hgDAF12 conf | LXR ag 2 | others
CC(=O)NC(c1ccc(F)c(F)c1)c1nc(-c2cccs2)cs1 (configuration not stated) | -1 | -2 | / | -1 | / | -1 | / | / | / | /
C(=N\N=C\c1cccnc1)/c1cccnc1 | / | / | -1 | / | 0 | / | / | / | / | /
Nc1ccc2c(=O)[nH][nH]c(=O)c2c1 | -1 | -2 | / | 3 | -1 | 0 | / | / | / | /
CC(C)c1cc(Cn2c3ccccc3c(=O)n2C(C)Cn2cc(COc3ccccc3)nn2)on1 (configuration not stated) | 2 | -4 | / | 1 | / | -1 | / | / | / | /
Cn1c(NCc2cccnc2)nc2cc(-c3cccc(C(=O)NCCO)c3)sc2c1=O | 0 | -1 | / | 0 | / | -1 | / | / | / | /
CC(=O)Nc1cc2c(cc1Cl)-c1ccccc1C2 | 3 | 4 | / | 9 | 3 | 0 | / | / | / | /
O=C(OCC(=O)N1CCN(c2ccccc2)CC1)c1ccccc1[N+](=O)[O-] | 6.2* | 4 | / | 15* | 3 | 0 | 9.4* | 3.6* | 10 | 1
Cc1ccsc1C(=O)NN=C1CCCCCC1 | 15* | 9.2* | / | 15* | 1 | 1.8* | 4.7* | 3.4* | 13* | 1 | LXR ag=0;hcDAF12 conf=1
Cc1cc(C(=O)OCC(=O)N2CCc3ccccc32)ccc1[N+](=O)[O-] | 2 | 3 | / | -1 | 0 | 0 | / | / | / | /
COP(=O)(O)C(Cc1ccccc1)NC(=O)OCc1ccccc1 (configuration not stated) | 1 | -1 | / | 5 | / | -1 | / | / | / | /
COc1ccc2cc(-c3cc(C(=O)OCC(=O)Nc4c(C)n(C)n(-c5ccccc5)c4=O)c4ccccc4n3)ccc2c1 | 4.8* | 2 | -3 | 15* | -2 | 0 | 11* | 6.4* | 12* | 1
Cc1ccnc(N2C(=O)c3ccccc3C2O)c1 (configuration not stated) | 7.1* | 6.7* | 2 | 16* | 2 | 0 | 11* | 7.4* | 16* | 1 | LXR ag=1;hcDAF12 conf=3
CCCCCn1nnnc1C1c2ccccc2OCC(=O)N1Cc1ccco1 (configuration not stated) | 1 | -1 | / | 1 | / | -1 | / | / | / | /
C(=C\c1nc(-c2ccccc2)no1)/c1ccccc1 | 5.9* | 5.8* | 1 | 17* | 3 | 0 | 17* | 6.7* | 23* | 1
O=C(NCc1cccs1)c1ccc2nc([C@@H]3O[C@H](CO)[C@H](O)[C@H](O)[C@H]3O)[nH]c2c1 | 0 | 0 | / | -1 | / | -1 | / | / | / | /
CC(C)[C@H](NC(=O)CC1CCCC1)C(=O)N1CCC[C@H]1C(=O)NCCc1ccccc1Cl | 0 | -1 | / | -2 | / | -1 | / | / | / | /
CCOC(=O)C1=CN(Cc2cccc(-c3ccc(F)cc3)c2)S(=O)(=O)N(C)C1C (configuration not stated) | -1 | -1 | / | 0 | 1 | -1 | / | / | / | /
Cc1ccccc1CN1CCCCC(NC(=O)Nc2cccc(F)c2)C1=O (configuration not stated) | -2 | -5 | / | -2 | / | -1 | / | / | / | /
O=C(Nc1nc2cc3c(cc2s1)OCCO3)C1CCCCC1 | 15* | 4 | / | 13* | 1 | 1 | 12* | 4.4* | 15* | 1
CCOc1ccc(/C=N/Nc2ccccn2)cc1OC | 6.7* | 2 | 1 | 16* | 2 | 0 | 8.3* | 4.4* | 13* | 0
O=C(Nc1ccc2c(c1)OCO2)c1cc(C2CCCN(C(=O)C3CCCCC3)C2)on1 (configuration not stated) | -2 | -1 | / | -2 | / | -1 | / | / | / | /
O=c1c2c3c(sc2n2c(=S)[nH]nc2n1-c1ccccc1)CCC3 | -1 | -1 | 0 | 0 | / | -2 | / | / | / | /
C=CCOc1ccc(/C=N/Nc2ccccn2)cc1OC | 5.3* | 1 | 0 | 14* | 2 | -1 | 4.7* | 3 | 11* | 0
N/C(=N\OC(=O)c1ccc2ccccc2c1)c1ccccc1Cl | 8.8* | 4 | / | 14* | 2 | 0 | 1 | 3.5* | 13* | 0
Cc1ccc(NC(=O)CCc2c(C)nn(-c3ccc(N4CCCCC4)nn3)c2C)cc1C | 2 | -1 | / | 3 | 1 | -1 | / | / | / | /
SMILES | DAX1 inh-1 | hcDAF12 agonist | Wee1 stabilizer | hgDAF-12 ag | DAX1 inh-2 | ssDAF12 agonist | DAX1 conf | SF1 mutant ctr | hgDAF12 conf | LXR ag 2 | others
O=C(c1cc2c([nH]c1=O)CCCC2)N1CCc2c([nH]c3ccccc23)C1c1ccccc1F (configuration not stated) | 0 | 2 | -1 | 0 | 0 | 1 | / | / | / | /
COc1cccc(-c2noc(-c3ccc4c(c3)OCO4)n2)c1 | 6.1* | 5 | 4 | 17* | 4.3* | 1.8* | 13* | 4.0* | 17* | 1
COc1ccc(-c2csc(Nc3ccccc3)n2)cc1 | 7.4* | 5 | 2 | 21* | 2 | 0 | 13* | 8.2* | 20* | 1
CC(=O)Nc1ccc2oc(-c3ccccc3Br)nc2c1 | 5.5* | 8.3* | 2 | 15* | 0 | 0 | 13* | 4.7* | 16* | 1 | LXR ag=1;hcDAF12 conf=4
Cc1ccc(C=Cc2ccccn2)cc1 | 7.5* | 3 | / | 13* | 4.5* | 0 | 12* | 4.9* | 20* | 1
CN1C(=O)C2(Oc3ccccc3C3CC(c4ccccc4)=NN32)c2ccccc21 (configuration not stated) | / | / | 0 | / | 2 | / | / | / | / | /
COc1cc2oc3ccccc3c(=O)c2cc1OC | / | / | / | / | 1 | / | / | / | / | /
c1ccc(-c2noc(-c3ccc4c(c3)OCO4)n2)cc1 | 5.0* | 6.3* | 2 | 22* | 4 | 1.2* | 18* | 7.7* | 19* | 1
Nc1ccc2nc(-c3ccc(-c4nc5ccc(N)cc5[nH]4)cc3)[nH]c2c1 | 0 | -1 | / | -2 | / | -2 | / | / | / | /

Screens from PubChem.
